# Compounds with a hit are over-represented: about 3.5% of the library has one in this group of screens.
# MITF primary: blocks human microphthalmia-associated transcription factor; inhibition, % at 2.6 µM; O75030; AlphaScreen MITF homodimerization, bead proximity signal; hit rate 0.91% among 650,000; in the data active = inhibition above about 50%;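 note: 0% = vehicle wells with protein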
# Target sequence (O75030 whole entry, looked up): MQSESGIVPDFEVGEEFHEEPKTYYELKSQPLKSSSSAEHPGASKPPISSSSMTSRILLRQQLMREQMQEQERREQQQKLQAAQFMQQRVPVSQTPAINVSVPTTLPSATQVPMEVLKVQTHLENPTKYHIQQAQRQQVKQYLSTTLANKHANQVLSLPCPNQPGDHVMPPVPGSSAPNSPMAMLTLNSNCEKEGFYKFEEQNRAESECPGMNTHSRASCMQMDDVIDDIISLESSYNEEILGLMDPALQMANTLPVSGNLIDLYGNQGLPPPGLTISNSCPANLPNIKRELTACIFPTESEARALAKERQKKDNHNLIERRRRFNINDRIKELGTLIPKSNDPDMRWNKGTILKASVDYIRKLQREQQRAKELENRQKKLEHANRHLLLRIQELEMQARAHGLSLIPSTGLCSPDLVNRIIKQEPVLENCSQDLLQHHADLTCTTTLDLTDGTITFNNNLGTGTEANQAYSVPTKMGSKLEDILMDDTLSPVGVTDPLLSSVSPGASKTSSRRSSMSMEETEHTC
# TEAD-YAP inh: TEAD-YAP interaction inhibition; inhibition, % at 9.12 µM; hit rate 1.4% among 640,000; HEK-TIYL cells, TEAD-Gal4/YAP UAS-luciferase luminescence; in the data active = inhibition above about 32%;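 note: 0% = median of test compound wells and 100% = reference inhibitor wells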
# FBW7 activator: activators of human E3 ligase FBW7; normalized activity (activation), % at 26.1 µM; AID 1259310; hit rate 0.13% among 650,000; AlphaScreen FBW7–phospho-cyclin E peptide binding, activator screen; in the data active = normalized activity above about 1.9%;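 note: purified mutant Fbw7 with reduced substrate affinity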
# GPR151 activ: human GPR151 activation; PathHunter beta-arrestin GPR151 cells, luminescence; Q8TDV0; hit rate 1% among 650,000; activation, % at 11.2 µM; AID 1508602; in the data active = activation above about 4.9%;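 note: 0% = median of compound wells and 100% = cells with positive control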
# Active calls of the source: *.
SMILES,MITF primary,TEAD-YAP inh,FBW7 activator,GPR151 activ
O=C(Cc1ccc2c(c1)OCO2)Nc1cc(Nc2ccccc2-c2nn[nH]n2)c(C(F)(F)F)cn1,10,5,1,-1
O=C(Nc1cccnc1)C(=O)Nc1ccc2c(c1)OCCO2,22,59*,0,-6
O=c1[nH]c(CN2CCCCC2)nc2sc3c(c12)CCC3,-1,3,1,-1
CC1=CCC(C(=O)O)C(C(=O)Nc2cccc(Cl)c2C)C1 (stereo not given),7,7,0,2
O=C1CCC/C(=N\NC(=O)c2cc(-c3ccncc3)nc3ccccc23)C1,-5,26,0,2
Cc1cc(OCC(=O)Nc2cccnc2)cc(C)c1Br,5,3,0,-2
CC1=C(C(=O)OCc2ccc3c(c2)OCO3)C(c2ccc(F)cc2)NC(=O)N1 (stereo not given),12,61*,0,1
CN1C/C(=C\c2ccncc2)C(=O)/C(=C/c2ccncc2)C1,8,95*,0,0
Cc1ccc(S(=O)(=O)N/N=C/c2sc3ccccc3c2O)cc1,22,51*,0,-1
Cc1ccc(C)c2c1sc(=NC(=O)C1=COCCO1)n2C,5,-14,0,-2
COc1ccc2c(c1)CC(C(=O)Nc1ccc(-c3cn[nH]c3)cc1OCCCO)CO2 (stereo not given),17,-1,0,2
COc1cccc(COC(=O)Nc2ccc(-c3cn[nH]c3)cc2OCCN(C)C)c1,15,-11,1,0
CCOc1ccccc1N(C)C(=O)c1nn(-c2ccc(OC)cc2)c(=O)c2ccccc12,3,7,0,0
COc1ccc(OC)c(CN2CCOc3ccc(CN4CCCC(C(N)=O)C4)cc3C2)c1 (stereo not given),2,-20,1,-1
COc1cc2nc(Nc3nc4ccccc4n3C)nc(NC3CC3)c2cc1OC,19,11,3.6*,-1
CC1(Cc2ccc(C(F)(F)F)o2)C(=O)Nc2ccc(-c3cccnc3)cc21 (stereo not given),2,40*,1,1
CNC(=O)Cc1ccc(NS(=O)(=O)c2ccc(F)cc2C)cc1,-12,1,0,-1
COC(=O)[C@@H]1CCCN1Cc1c(C(=O)N2CCOCC2)nc2c(C)cccn12,-11,3,0,-1
CCOc1ccc(-c2c[n+]3c(n2Cc2ccccc2)SCCC3)cc1,5,67*,0,0
CC(C)(C)c1ccc(OCC(=O)Nc2ncn[nH]2)c(Br)c1,10,7,1,-1
O=C(Nc1cnc2ccccc2c1)c1cccc(F)c1,-3,36*,0,-1
O=C1CC(c2ccc3c(c2)OCCO3)Oc2ccc([N+](=O)[O-])cc21 (stereo not given),17,52*,0,-1
O=C(N/N=C\c1ccc(O)cc1O)c1cnccn1,79*,-6,-1,-1
Cc1cccn2c(CNCC3CCN(C4CCCC4)CC3)c(C(=O)N3CCCCC3)nc12,-15,-9,0,-1
COc1ccc(C=O)cc1COc1ccccc1F,-4,0,2.1*,0
SMILES,MITF primary,TEAD-YAP inh,FBW7 activator,GPR151 activ
CCOc1cccc(C=NCCNC(=O)c2nonc2N)c1O,7,1,0,0
C=CSc1sc(Cl)c(N2CCOCC2)c1[N+](=O)[O-],23,5,0,-1
CC(=O)c1cccc(-c2nc(NCCCN3CCCC3=O)c3ncn(-c4ccsc4)c3n2)c1,-10,58*,1,1
CCCCC(=O)Nc1ccc(C(=O)Nc2cc([N+](=O)[O-])ccc2OC)cc1,-5,-5,0,0
c1ccc2c(c1)CCN(c1nccc(Nc3ccc(N4CCOCC4)cc3)n1)C2,7,41*,0,1
COc1ccc2nc(NCCNC(=O)Nc3ccc(SC)cc3)c(C#N)cc2c1,9,0,0,-1
Cc1ccc(-c2cnc(NC3CC3)nc2)cc1,11,54*,1,-6
CCC(C)NC(=O)c1c(C)nc2ccccn12 (stereo not given),15,11,2.1*,-1
CN(C(=O)c1cc(-c2cccc(O)c2)on1)c1ccccc1,-12,48*,0,0
COc1ccc(-c2cc(CC(=O)NCc3ccc(Cl)cc3)no2)cc1OC,-1,47*,0,2
COc1ccc(-c2nc3ccccc3c(=O)n2NCc2ccc(O)cc2)cc1OC,18,40*,0,1
COc1cc(C(=O)N/N=C/c2cccc(Br)c2)cc(OC)c1OC,16,60*,0,0
CCN1C(=O)S/C(=C\c2ccc(C)cc2)C1=O,2,-51,0,0
CC(NCCN1CCNCC1)c1cc(C(C)(C)C)cc2c1CCC2(C)C (stereo not given),-17,64*,1,-1
COc1ccc(C(=O)Nc2ccc3nc(N4CCN(c5ncccn5)CC4)cc(C)c3c2)cc1[N+](=O)[O-],0,-6,0,-1
